# Assay results published in PubChem BioAssay (EPA / NIEHS).
# Inconclusive results are not listed. The source made the active and inactive calls. How the source made its calls: active means hit-call score of the fitted dose curve at least 0.9, where 1 is the maximum; inconclusive means response in the unintended direction; inactive means score below 0.9.
# Columns and labels:
# [1] = CCTE_Deisenroth_AIME_384WELL_CTox_Active: Cytotoxicity Assessment (CTOX) in CCTE's 384-well Estrogen Receptor Transactivation Assay with AIME metabolic competence (metabolism positive), Deisenroth Lab (AID 2284037);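 further: chemicals first conditioned 2 h by alginate-bound induced rat liver S9 before cells; activity means signal loss indicating cell death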
# In short: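 Cytotoxicity in VM7Luc4E2 breast cells, 24 hour, measured as protease-substrate fluorescence loss, after 2-hour metabolic conditioning with induced rat hepatic S9 in alginate microspheres. Concentrations 0.002 - 200 uM, 10 points, bidirectional fitting.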
# [2] = CCTE_Deisenroth_AIME_384WELL_CTox_Inactive: Cytotoxicity Assessment (CTOX) in CCTE's 384-well Estrogen Receptor Transactivation Assay without AIME metabolic competence (metabolism negative), Deisenroth Lab (AID 2284039);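 further: cell viability via live-cell protease substrate cleaved to fluorescent probe; cells exposed 24 h to medium preincubated 2 h with alginate-water beads without S9; loss of fluorescence signal means loss of viability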
# In short: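 Fluorescent protease-substrate viability readout after 24 h exposure of VM7Luc4E2 cells to conditioned medium. Chemicals (0.002–200 uM) first sat 2 h over alginate-water beads, no S9. Data fitted bidirectionally, loss of signal meaning viability loss.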
# [3] = system: DIO3 (gene 1735); experiment: CCTE_GLTED_hDIO3: CCTE's human Deiodinase 3 (DIO3) Inhibition Assay, Great Lakes Toxicology and Ecology Division (GLTED) Lab (AID 2284055);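 on AC50: potency is for inhibition seen as loss of released iodide signal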
# In short: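 Inhibition is read as reduced iodide release, measured spectrophotometrically by the Sandell-Kolthoff cerium/arsenic reaction. Adenovirus-expressed human DIO3 enzyme is exposed to chemical for 3 h, n=3 plates. Iodinated chemicals, nitrite, iron or thiocyanate may interfere.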
structure (smiles),measurement,setting,value
OCc1cccc(Oc2ccccc2)c1,outcome,[1],inactive
O=P(O)(O)O,outcome,[1],inactive
same,outcome,[2],inactive
CCCCC(CC)COC(=O)c1ccc(O)cc1 (configuration not stated),outcome,[1],inactive
same,AC50,[2],61.6 µM (active)
same,AC50,[3],79.1 µM (active)
CCCCCCCCCCCCN1CCCCCC1=O,AC50,[3],89.2 µM (active)
Nc1ccccc1[N+](=O)[O-],outcome,[2],inactive
COc1ccc(N=Nc2cc(C)c(N=Nc3ccc(S(=O)(=O)O)cc3)cc2OC)cc1,AC50,[3],100 µM (active)
C=C(C)[C@@H]1CC=C(C)C(=O)C1,outcome,[2],inactive
CCCCCCCCC=CCCCCCCCC1=NCCN1CCO,outcome,[1],inactive
same,outcome,[2],inactive
same,AC50,[3],3.92 µM (active)
CCOc1ccc(N=Nc2ccc(C=Cc3ccc(N=Nc4ccc(OCC)cc4)cc3S(=O)(=O)O)c(S(=O)(=O)O)c2)cc1,AC50,[3],35.6 µM (active)
CCCCCCCCCCCCCCN(CCO)CCO,outcome,[1],inactive
same,AC50,[3],7.58 µM (active)
CN1C(=O)c2ccccc2C1=O,outcome,[2],inactive
CCCCCCCCCCCCCC(=O)OCC(O)CO (configuration not stated),AC50,[3],47.9 µM (active)
C=C(C)C(=O)OCCOC1CC2CC1C1C=CCC21 (configuration not stated),AC50,[3],6.43 µM (active)
CCc1cc(Cc2cc(CC)cc(C(C)(C)C)c2O)c(O)c(C(C)(C)C)c1,AC50,[3],10.7 µM (active)
Oc1ccc2cc(SSc3ccc4cc(O)ccc4c3)ccc2c1,outcome,[1],inactive
same,outcome,[2],inactive
same,AC50,[3],3.47 µM (active)
C=C1CC[C@H](O)C/C1=C/C=C1\CCC[C@]2(C)[C@@H]([C@H](C)/C=C/[C@H](C)C(C)C)CC[C@@H]12,AC50,[3],2.3 µM (active)
C=CC(C)(O)CCC=C(C)C (configuration not stated),outcome,[1],inactive
same,outcome,[2],inactive
CCOC(=O)[C@@H](C)Oc1ccc(Oc2nc3ccc(Cl)cc3o2)cc1,AC50,[3],7.15 µM (active)
Clc1ccc(C(c2ccccc2Cl)C(Cl)Cl)cc1 (configuration not stated),AC50,[1],100 µM (active)
same,AC50,[2],152 µM (active)
Cc1cc(S(=O)(=O)O)ccc1N=Nc1c(O)ccc2ccccc12,outcome,[3],inactive
O=CCc1ccccc1,AC50,[3],74.8 µM (active)
CCOC(=O)C1OC1c1ccccc1 (configuration not stated),outcome,[2],inactive
O=C(CC(=O)c1ccccc1)c1ccccc1,outcome,[1],inactive
same,outcome,[2],inactive
CC(C)CCCCCCCCCCCCCCC(=O)O,AC50,[3],19.4 µM (active)
O=C(O)c1ccc(O)cc1,outcome,[2],inactive
CCCCCC(C=O)=Cc1ccccc1,AC50,[3],16.4 µM (active)
